Several values for one entry are separate records, joined by “and”; a condition that tells them apart may be missing. Identical values can stand only once. About 83,000 compounds went through this panel and 20% of them were active in at least one assay; those are over-represented in the sample as a whole.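 Percent growth is the endpoint: 0 to 100 indicates growth inhibition (40 means 60% inhibition), 0 means no net growth, and negative values indicate cell death.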 Activity calls are given as the source filed them.

The subject of the first assay is HT29 colon. In words: NCI-60 one-dose screen, 48 h (100 = growth as untreated, 0 = no growth, -100 = all killed). The note with it: 10 µM. The method, then: Growth inhibition of the HT29 human tumor cell line is measured as a screen for anti-cancer activity. Cells are grown in 96 well plates and exposed to the test compound for 48 hours. Compounds are tested at a single concentration, which is 10^-5 M for most compounds. The reported endpoint is percent growth (GI% or GIPRCNT), where numbers from 0 - 100% represent growth inhibition, and numbers from -100% - 0 represent cell death. For example, a value of 40 represents 60% growth inhibition. A value of 0 means no net growth occurred over the course of the experiment. A value of -40 indicates 40% of cells at the beginning of the experiment died by the end of the experiment. A value of -100 means all cells are dead at the end of the experiment.
NCI-60 Human Tumor Cell Lines Screen was performed using the standard one-dose NCI protocol, which is described in more detail at https://dtp.cancer.gov/discovery_development/nci-60/default.htm.
Compounds with GIPRCNT values below 10 were considered active. Activity score was based on GIPRCNT using the following formula: […]
Score is 0 for GIPRCNT values of 100 or above, 50 for GIPRCNT values of 0, and 100 for GIPRCNT values of -100.
As for `CC(=O)/C=C/c1ccc(N(C)Cc2ccc(C(C)(C)C)cc2)cc1`, the growth is 78.1% (inactive).

Still in this assay, the particulars now being: 10 µM unless noted.
On to `Cc1nc2sc(C(=O)Nc3cccc4ncccc34)c(N)c2cc1C(C)O` (stereo not given), for which the growth is 52.8% (inactive).
Still for that read-out and setting: the result for `C=C(C)[C@@H]1CC[C@]2(C(=O)N3CCN(C)CC3)CC[C@]3(C)[C@H](CC[C@@H]4[C@@]5(C)CC(CCCNC(C)=O)(CCCNC(C)=O)[C@H](OC(C)=O)C(C)(C)[C@@H]5CC[C@]43C)[C@@H]12` reads 83% (inactive); that for `O=C(c1ccc(Nc2nccc(NCCCNc3ccnc4cc(Cl)ccc34)n2)cc1)N1CCCCC1`, 19.7% (inactive).
Take `Cc1ccc(-c2nc3nc(-c4ccc(Cl)cc4)nc(N4CCCNCC4)c3o2)cc1`: the growth is -82.4% (active).
Turning to `C[N+]1=C(/C=C\C=C\c2ccccc2)C(C)(C)c2ccccc21`, the growth is 12.3% (inactive).
`NS(=O)(=O)OCC1OC(n2cnc3cncnc32)C(O)C1O` (stereo not given): the growth is 13.7% [0.1 µM] (inactive) and 14.3% [0.1 µM] (inactive).
Consider `CCCCCCCCN(CCCCCCCC)CC(O)c1cc(Cl)ccc1OC` (stereo not given), for which the growth was 38.7% (inactive).
For `O=C(Nc1ccc2ccccc2c1)c1cc2ccccc2cc1O`, the growth was 98.9% (inactive).
With `CN(Cc1ccccc1)c1nc(Cl)c(C2CC(c3ccc(F)cc3)=NN2C=O)s1` (stereo not given), the growth was 95.4% (inactive).
Still for that read-out and setting: next, `CCCCC(NC(=O)CN1C(=O)/C(=C/C(C)=C/c2ccccc2)SC1=S)C(=O)O` (stereo not given): 120% (inactive); `COC(=O)c1nc(-c2ccccc2)oc1S(=O)(=O)N(C)CCO`: 35.7% (inactive).
Same read-out and setting: next, `COc1cc(OC)cc(-c2ccc(-c3ccc(C(=N)N)cn3)s2)c1`: 37.2% (inactive).
As for `Nc1nc2c(s1)CCc1cn(S(=O)(=O)c3ccccc3)cc1-2`, the growth is 106% (inactive).
The same measure, in the same setting: next, `N#C/C(=C\c1ccc(Br)cc1)n1nnc2c(F)cccc21`: -0.198% (active); `COc1ccc(C/C(C)=C(/c2ccc(OCCN3CCCCCC3)cc2)c2ccc(OC(=O)c3ccccc3)cc2)cc1`: 89.9% (inactive).
As to `COc1ccc(CN2CCc3c(Cl)nc(N)nc3C2=O)c(OC)c1`, the growth is -4.88% [100 µM] (active).
Same read-out and setting: next, `C=C1C(=O)O[C@H]2[C@H]1CC/C(CNS(=O)(=O)c1ccc3ccccc3c1)=C\CC[C@@]1(C)O[C@@H]21`: -78.2% (active); `CCOC(=O)c1c(-c2ccc(OC)cc2)c(C#N)c2c(C#N)c(N)nn2c1N`: 6.58% (active).
Still for that read-out and setting: the result for `N#Cc1ccccc1-c1ccc(Cn2c(-c3cscn3)nc3c(Cl)cccc32)cc1` reads 71% (inactive); that for `OCCN1CCN(CC/C=C2\c3ccccc3Sc3ccc(Cl)cc32)CC1`, -41.8% (active) and -43.3% (active); that for `CCOc1ccc(N2C(N)=NC(N)=NC2(C)C)cc1`, 2.75% (active) and 87.4% (inactive).
With `C=CCNC(=O)Cc1c(-c2ccc(OC)cc2)oc2c(OC)c3c(c(OC)c12)OCO3`, the growth was 86.5% (inactive).
`Cc1ccc(-c2nc3nc(-c4ccc(Br)cc4)nc(N4CCCNCC4)c3o2)cc1`: the growth is -85.3% (active).
As for `Nc1nc(CSc2n[nH]c(N)n2)nc(Nc2ccccc2)n1`, the growth is 106% (inactive).
On to `COc1cc2c(cc1OCCCOC1=C=C=C(c3ccc4c(c3)c3cc(-c5ccc(OCCCOc6cc7c(cc6OC)C(=O)N6CCC[C@H]6C=N7)cc5)ccc3n4S(=O)(=O)c3ccc(C)cc3)C=C1)N=C[C@@H]1CCCN1C2=O`, for which the growth is 37.7% (inactive).
On to `CCCCC1=C(Br)C(=O)c2nc(C)ccc2C1=O`, for which the growth is 107% (inactive).
As to `CCOC(=O)C1=C(C)NC(=O)NC1c1c(Cl)n(-c2ccccc2)c2ccccc12` (stereo not given), the growth is 80.7% (inactive).
As to `Cc1ccc(S(=O)(=O)OC[C@@]2(C)CC[C@]3(C)CC[C@]4(C)C(=CC[C@@H]5[C@@]6(C)CCCNC(C)(C)[C@@H]6CC[C@]54C)[C@@H]3C2)cc1`, the growth was -88.2% (active).
For the compound `CC1=C2[C@@H](CC1)[C@]1(C)O[C@@](C(C)C)(C[C@H]1OC(=O)CO)[C@H]2OC(=O)C1CC1c1ccccc1` (stereo not given in full), the growth was 75% (inactive).
For the compound `Cc1ccc2c(c1)C(C)Cc1c(ncnc1-n1cnc3cc(C)ccc31)N2C` (stereo not given), the growth is -10.3% (active).
The same measure, in the same setting: next, `CC[C@]1(O)CC2CN(CCc3c([nH]c4ccccc34)C(C(=O)OC)(c3cc4c(cc3OC)N(C=O)[C@H]3[C@@](O)(C(=O)OC)[C@H](OC(C)=O)[C@]5(CC)[C@@H]6C[C@@H]6CN6CC[C@]43[C@@H]65)C2)C1` (stereo not given in full): -21.1% (active); `O=C(NNC(=S)Nc1ccccc1)c1ccncc1`: 99.6% (inactive).
On the same count and under the same terms, next, `COc1cc(/C=C2/C=C(c3ccc(C(C)(C)C)cc3)N(CCc3ccc(S(N)(=O)=O)cc3)C2=O)cc(OC)c1OC`: 8.93% (active); `COc1ccc(/C=C/C(=O)c2cc3c(N)c(C(=O)Nc4ccccc4)sc3nc2C)cc1`: -3.68% (active); `O=S(=O)(Nc1ccc(F)cc1)c1ccc(-c2cnc(C3CC3)o2)cc1`: 7.98% (active).
As to `N=C(N)c1ccc(-c2ccc(-c3ccc(F)cc3)s2)nc1`, the growth was 8.67% (active).
Turning to `COc1ccc(-c2cc(-c3cccc(Cl)c3)c(C#N)c(=O)[nH]2)c(OC)c1`, the growth was 118% (inactive).
As to `NCCOCCOc1ccccc1`, the growth is 97.6% (inactive).

Still in this assay, the particulars now being: 100 µM.
Take `CC(=O)/C=C/c1ccc(N(C)Cc2ccc(C(C)(C)C)cc2)cc1`: the growth was -10.7% (active).

The values are drawn from PubChem BioAssay (NCI).
